Results as given in PubChem BioAssay (NCI).
About 83,000 compounds went through this panel and 20% of them were active in at least one assay; those are over-represented in the sample as a whole.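 Interpretation: 100, growth as untreated; towards 0, rising growth inhibition; 0, no net growth; 0 to -100, cell death. Compounds scoring below 10 were considered active.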 Unmarked numbers belong to inactive results. Calls of active or inactive are those of the source.

What was measured:
Assay in all cases: NCI-60 one-dose screen, 48 h (100 = growth as untreated, 0 = no growth, -100 = all killed)
Conditions in all cases: 10 µM
DU-145 prostate = tested on: DU-145 prostate
K-562 leukemia = tested on: K-562 leukemia
MDA-MB-231 breast = tested on: MDA-MB-231 breast
RXF 393 renal = tested on: RXF 393 renal
SF-268 CNS = tested on: SF-268 CNS
SF-295 CNS = tested on: SF-295 CNS
SF-539 CNS = tested on: SF-539 CNS
UACC-257 melanoma = tested on: UACC-257 melanoma
M14 melanoma = tested on: M14 melanoma
HCT-15 colon = tested on: HCT-15 colon
HT29 colon = tested on: HT29 colon
SNB-75 CNS = tested on: SNB-75 CNS
SNB-19 CNS = tested on: SNB-19 CNS
U251 CNS = tested on: U251 CNS
PC-3 prostate = tested on: PC-3 prostate
SK-MEL-5 melanoma = tested on: SK-MEL-5 melanoma
UACC-62 melanoma = tested on: UACC-62 melanoma
LOX IMVI melanoma = tested on: LOX IMVI melanoma
SK-MEL-28 melanoma = tested on: SK-MEL-28 melanoma
MALME-3M melanoma = tested on: MALME-3M melanoma

Compound | growth (DU-145 prostate) | growth (K-562 leukemia) | growth (MDA-MB-231 breast) | growth (RXF 393 renal) | growth (SF-268 CNS) | growth (SF-295 CNS) | growth (SF-539 CNS) | growth (UACC-257 melanoma) | growth (M14 melanoma) | growth (HCT-15 colon) | growth (HT29 colon) | growth (SNB-75 CNS) | growth (SNB-19 CNS) | growth (U251 CNS) | growth (PC-3 prostate) | growth (SK-MEL-5 melanoma) | growth (UACC-62 melanoma) | growth (LOX IMVI melanoma) | growth (SK-MEL-28 melanoma) | growth (MALME-3M melanoma)
CN1CCN(CCCn2c(=O)c3sc4ncccc4c3n3nnc(-c4ccccc4)c23)CC1 | 31.5% | -32.5% (active) | -45.5% (active) | -68.3% (active) | -10.8% (active) | -76.1% (active) | -90.5% (active) | -88.8% (active) | -82.7% (active) | 7.72% (active) | -54.1% (active) | -24.7% (active) | 23.3% | -81.8% (active) | 46.5% | -96.3% (active) | -88% (active) | -90.8% (active) | -92.6% (active) | –
O=C1c2ccccc2C(=O)N1CCCCNc1ccccc1 | 102% | 149% | 79.6% | 104% | 54.1% | 98% | 74.6% | 106% | 98.9% | 96.8% | 110% | 90.8% | 96.8% | 86.3% | 75.5% | 105% | 96% | 117% | 113% | –
Cc1ccc(C)c(COc2cc(NC(=O)c3ccc4c(c3)OCO4)ccc2N(C)S(C)(=O)=O)c1 | -40.5% (active) | 13.3% | -10.8% (active) | -1.01% (active) | 20.8% | -4.18% (active) | -7.46% (active) | 66.6% | -34.2% (active) | 11.2% | 5.29% (active) | 4.74% (active) | 18.3% | 12.9% | 26.8% | -42.5% (active) | 15.8% | 36% | – | –
CC1=NN(C(=O)c2nn(-c3ccc(Cl)cc3)cc2O)C(=O)C1 | 52.4% | 15.3% | 63.2% | 56.9% | 38.4% | 67% | 51.9% | 74.5% | 50.9% | 34.5% | 41.8% | 28.7% | 59.6% | 47.9% | – | 64.9% | 41.5% | 40.5% | 72.1% | –
O=C1OC(C(Cl)(Cl)Cl)OC1C(Cl)(Cl)Cl (centres undefined) | 101% | 91.3% | 103% | 116% | 103% | 98% | 115% | 92.5% | 99% | 109% | 105% | 104% | 102% | 104% | 86.8% | 107% | 95.3% | 97% | 107% | –
Cc1cn(-c2cccc(NC(=O)c3ccc(C)c(Nc4nccc(-c5cccnc5)n4)c3)c2)cn1 | 13.3% | -22.5% (active) | -48.5% (active) | -49.5% (active) | 15.8% | – | -33.3% (active) | 29.1% | 22.6% | – | -43.4% (active) | -45% (active) | 51.2% | – | 34.4% | 40.2% | 3.99% (active) | -65.5% (active) | -37.6% (active) | 42%
O=C1CC(=O)N(C(=O)c2nn(-c3ccc(Cl)cc3)cc2O)N1 | 46.9% | 5.55% (active) | 62.3% | 53.3% | 43.3% | -7.1% (active) | 39.7% | 66.1% | 47.5% | 36.9% | 27.9% | 40.9% | 48% | 39.5% | – | 47% | 36.1% | 36.8% | 136% | –
COC1=CC(=O)OC(c2ccc(OC)cc2)C1 (centres undefined) | 113% | 130% | 100% | 113% | 96.5% | 91.7% | 104% | 104% | 122% | 121% | 110% | 86.3% | 104% | 117% | 105% | 106% | 101% | 94.9% | 123% | –
NS(=O)(=O)c1ccc(N2N=C(c3ccccc3)CCC2=O)cc1 | 182% | 85.1% | 112% | 110% | 176% | 99% | 102% | 96.5% | 100% | 109% | 98.6% | 108% | 94.7% | 104% | 105% | 105% | 106% | 108% | 120% | –
OCCn1cccn1 | 104% | 101% | 103% | 93.8% | 100% | 108% | 98.3% | 136% | 112% | 98.6% | 104% | 109% | 113% | 101% | 100% | 99% | 114% | 96.3% | 117% | –
COc1nc2c(c(=O)n1C)CN(c1ccccc1)C(=O)C(C)N2 (centres undefined) | 114% | 101% | 98.3% | 95.2% | 97.1% | 105% | 96.1% | 93.5% | 95.3% | 101% | 99.9% | 77.4% | 96.7% | 99% | – | 104% | 91.7% | 91.6% | 113% | –
CN(C)c1nc(N)c2nccnc2n1 | 108% | 128% | 108% | 115% | 101% | 84.4% | 105% | 111% | 117% | 120% | 110% | 84.8% | 104% | 112% | 104% | 107% | 98% | 95.1% | 118% | –
NC(N)=N/N=C(\c1ccccc1)C(O)c1ccccc1 (centres undefined) | 112% | 90.7% | 100% | 98.8% | – | 102% | 111% | 101% | 97.3% | 111% | 92.3% | 93.7% | 95.3% | 106% | 94.6% | 103% | 94.6% | 94.2% | 107% | 96.2%
COc1ccccc1-n1c(-c2csc(NC(C)=O)n2)n[nH]c1=S | 119% | 87.5% | 121% | 102% | 111% | – | 112% | 98.1% | 98% | – | 95.1% | 86.5% | 114% | – | 95.4% | 99.6% | 110% | 93.1% | 109% | 109%
COc1ccc2c(c1)C(=O)/C(=C/c1cccc(OCC(=O)c3ccc([N+](=O)[O-])cc3)c1)CO2 | 63.4% | -81.2% (active) | 60.9% | – | 62.8% | 43.3% | 27.8% | -49.4% (active) | 8.08% (active) | -37.6% (active) | 6.81% (active) | 55.5% | 90.1% | 22.4% | 22.5% | 15.8% | 46.7% | -100% (active) | 43.9% | 30.4%
O=C1C=C(Nc2cccc(Br)c2)c2ccccc2C1=O | 22.4% | 21.4% | 54.6% | 31.8% | 58% | – | 15% | 79.4% | – | 22.7% | 111% | 12% | 43.6% | 31.3% | 37.4% | 15.8% | 46.8% | 37.5% | 56.7% | 47.2%
COc1ccc2nc3cc(Cl)ccc3c(NCCCNCCO)c2c1 | 5.64% (active) | -4.13% (active) | -53.8% (active) | – | -13.2% (active) | 3.49% (active) | -10.2% (active) | -75.4% (active) | -62.8% (active) | 13.6% | -66.3% (active) | -36.4% (active) | 4.9% (active) | -45.2% (active) | -30.6% (active) | 14.3% | -64.2% (active) | -59.7% (active) | -49% (active) | 17.8%
